# Screening results as filed in PubChem BioAssay.
# HEK293 cAMP ctrl: raises cAMP in parental HEK293 cells, TSHR agonist counter-screen. Potency, µM (highest dose often 57.1 µM), most hits filed as activators. parental HEK293 CNG cAMP sensor, membrane potential fluorescence. 73,000 compounds, 2.5% hits; also: nearly all actives have a fitted effect of over 55% in size
#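 Counterscreen for endogenous-receptor signalling: CNG-channel HEK 293 cells report cAMP rise by membrane depolarization. After 60 min dye equilibration with 100 uM RO 20-1724, compounds incubated 30 min before bottom-read fluorescence at 590 nm.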
# PK Bst: pyruvate kinase (B. stearothermophilus) modulation. purified pyruvate kinase, luminescence ATP production; ribose 5-phosphate activator present at AC10. Potency, µM. 51,000 compounds, 1.2% hits. AID 361; in the data active = potency below about 11 µM; inconclusive = mostly about 12 µM to 25 µM;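 the screen sought inhibitors and activators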
# Luciferase inh: firefly luciferase inhibition. purified firefly luciferase, luminescence, 8 min. Potency, µM (doses to about 57.1 µM), actives largely listed as inhibitors. 72,000 compounds, 2.2% hits. AID 411; also: nearly all actives have a fitted effect of over 40% in size
# Target sequence (P08659 whole entry, looked up): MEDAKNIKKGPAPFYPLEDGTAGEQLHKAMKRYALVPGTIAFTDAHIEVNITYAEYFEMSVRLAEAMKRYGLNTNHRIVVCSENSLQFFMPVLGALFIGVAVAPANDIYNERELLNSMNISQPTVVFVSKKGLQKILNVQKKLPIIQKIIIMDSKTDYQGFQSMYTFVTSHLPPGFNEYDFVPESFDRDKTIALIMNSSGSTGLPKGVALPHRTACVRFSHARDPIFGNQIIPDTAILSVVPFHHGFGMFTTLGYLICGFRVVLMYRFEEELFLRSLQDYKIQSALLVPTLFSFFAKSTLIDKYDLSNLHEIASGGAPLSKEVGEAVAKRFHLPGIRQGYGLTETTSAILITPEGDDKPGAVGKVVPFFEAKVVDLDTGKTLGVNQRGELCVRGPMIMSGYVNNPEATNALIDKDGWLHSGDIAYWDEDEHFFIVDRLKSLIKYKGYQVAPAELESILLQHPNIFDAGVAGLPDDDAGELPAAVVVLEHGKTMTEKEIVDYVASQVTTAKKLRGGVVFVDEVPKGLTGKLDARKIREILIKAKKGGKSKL
#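 Substrate buffer containing 10 uM ATP (pH 7.2 imidazole, Mg2+, KCl, detergent, BSA) is dispensed, compound pinned in, then luciferase/luciferin detector mix added. After 8 min at ambient temperature, light output is measured.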
# TSHR agonist: activates the human thyroid stimulating hormone receptor; P16473; HEK293-CNG-TSHR cells (CNG channel as cAMP sensor), membrane potential dye, cAMP; Potency, µM (highest dose often 57.1 µM), actives largely listed as activators; 73,000 compounds, 0.48% hits; AID 926; active = well fitted activation curve with a large enough effect in the main read-out, with a control signal flat, not every such curve was filed as active; inconclusive = small, poorly fitted or top-dose-only effect, or a change in a side signal; inactive = no such curve, though single readings can be large or run the other way; reference of the percent scale not stated here;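 also: the control signal comes from parental cells without the receptor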
#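 cAMP rise detected as CNG-channel membrane depolarization by fluorescent dye (emission 590 nm), 30 min after compound, following 60 min dye loading containing 100 uM RO 20-1724 at room temperature. Cells: TSHR/CNG HEK 293, with parental CNG HEK 293 as control.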
# Hits are given with their value; n = inactive; u = inconclusive; x = no result shown; ! = not confirmed by another sample; [ ] = dose if it differs, or a comment. In the library only some 5.2% were active in any assay of this set; here they are far more common. Unless noted, calls follow the shape of the dose curve; as a rule, active = well fitted curve in the direction sought with a large enough effect; inconclusive = small, poorly fitted or top-dose-only effect, or another doubt; inactive = no such curve, though single readings can be large; an effect the other way counts as inactive or inconclusive.
SMILES,HEK293 cAMP ctrl,PK Bst,Luciferase inh,TSHR agonist
O=C(CSc1ncccc1-c1nc2ccccc2[nH]1)NCc1ccco1,n,x,u,n
Oc1ccc(-c2nc(-c3ccc(F)cc3)c(-c3ccncc3)[nH]2)cc1,n,x,1.3µM!,u
COc1ccccc1CN1CC[C@@]2(CCCN(C(=O)c3cc(C(F)(F)F)cc(C(F)(F)F)c3)C2)C1,u,x,n[11.4 µM],u
CC(C)(C)c1ccc(C(=O)Nc2cnccn2)cc1,n,5.6,4µM,n
O=C(c1ccc(N2CN(C(=O)c3ccco3)c3nc4ccccc4nc32)cc1)N1CCOCC1,n,x,n,1.3µM
COc1cc(-c2nc(S(=O)(=O)c3ccc(C)cc3)c(N(C)C)o2)cc(OC)c1OC,n,n,n,n
CN(C)Cc1ccc(-c2cc3onc(-c4ccccc4)c3c(=O)n2C)cc1,n[11.4 µM],x,4µM,x
CC(C)=NOC[C@@H](C)[C@H](OCc1ccccc1)C(C)C,n[11.4 µM],x,n[11.4 µM],n[11.4 µM]
CCCOc1ccc(Cn2c(=O)oc3ccc(C)cc32)cc1OC,u,n,n,u
COc1cccc(-c2nn(C)c3sc(C(=O)NCc4ccc(C)o4)cc23)c1,n,n,n,x
CCOC(=O)CSC1=C(C#N)C(c2ccccc2)C(C(C)=O)=C(C)N1 (stereo unspecified),n,n,n,n
C=CCn1c(SCC(=O)c2ccccc2)nnc1-c1cc2ccccc2o1,31.6µM,n,n,u
Cc1cc(C(=O)NCCC2=CCCCC2)c(C)o1,n,x,15.8µM,n
COC(=O)c1ccccc1NC(=O)c1ccc(-c2ccccc2F)o1,n,n,n,n
Cc1cc(C)c(/C=C2/C(=O)Nc3ccccc32)[nH]1,1.6µM,x,n,u
CCC/C=C(\CCC)C(NP(=O)(c1ccccc1)c1ccccc1)c1ccc(C(F)(F)F)cc1 (stereo unspecified),4µM,x,x,u
C=CCn1c(SCC(=O)NCC2CCCO2)nc2scc(-c3ccco3)c2c1=O (stereo unspecified),n,n,n,n
C#CCOCCCC(=O)O,n[11.4 µM],x,n[11.4 µM],u
CCCC(c1nnnn1CCc1ccccc1)N1CCN(C2CCCC2)CC1 (stereo unspecified),16µM,n,n,u
O=C(Nc1ccccc1)c1cccc(-c2nnc(-c3ccccc3)o2)c1,32µM,n,n,u
CC1(C)CC(=O)C=C(N2CCN(C3=CC(=O)CC(C)(C)C3)CC2)C1,n,n,n,n
Cc1ccc(CN2C(=O)C(C)(C)Oc3ccc(C(=O)N4CCCCC4)cc32)cc1,25µM,n,n,u
CCn1c2ccccc2c2nnc(SCC(=O)c3ccccc3)nc21,n,x,n,n
COc1ccc(NC(=O)C=C(C)C)cc1Cl,n,x,20µM,n
Cc1occc1-c1nnc(SCC(=O)Nc2nccs2)n1CCc1ccccc1,u,n,n,u
SMILES,HEK293 cAMP ctrl,PK Bst,Luciferase inh,TSHR agonist
Cc1nnc2n(Cc3ccccc3)c(=O)c3c4c(sc3n12)CCCC4,n,n,n,n
N=C1Sc2ccccc2C2=NCCCN12,n,x,3.2µM,n
CCC1CCCCN1CC(=O)Nc1cc(C)nn1-c1nc(C)cc(C)n1 (stereo unspecified),25µM,n,n,u
CCOC(=O)c1cccc(NC(=O)CN(c2ccc(C)cc2)S(=O)(=O)c2c(C)n[nH]c2C)c1,n,n,n,n
CCC(C)N(C(=O)Cn1nnc2ccccc21)C(C(=O)NCc1ccco1)c1cccc(OC)c1 (stereo unspecified),16µM,n,n,u
COc1ccc(CNc2ccc(S(N)(=O)=O)cc2)c(OC)c1OC,n,n,n,n
COc1ccccc1N(CC(=O)Nc1c(C)cccc1C)S(C)(=O)=O,n[11.4 µM],x,n,n[11.4 µM]
CCC(C)(C)NC(=O)C(c1ccccc1F)N(Cc1ccco1)C(=O)Cn1nnc2ccccc21 (stereo unspecified),16µM,n,n,u
COc1cccc(NC(=O)COc2ccccc2C(N)=O)c1,n,u,7.9µM,n
Cc1cccc(-n2nnnc2SC(C)C(=O)NCCC2=CCCCC2)c1 (stereo unspecified),12.6µM,n,n,u
CCOc1ccc2nc(SCC(=O)N3CCCCCC3)c(C#N)cc2c1,16µM,x,n,u
N#CCCn1c(=O)c(-c2ccccc2)nc2cnc(Nc3ccccc3)nc21,10µM,x,n[11.4 µM],u
CC(=O)Nc1cccc(NC(=O)c2c(-c3c(Cl)cccc3Cl)noc2C)c1,n[11.4 µM],x,n,2µM
COc1ccc2nc(Nc3nc(C)c(C(C)=O)s3)sc2c1,n,x,16µM,n
CCOC(=O)Cn1c(CN2CCN(c3cccc(Cl)c3)CC2)nc2c1c(=O)[nH]c(=O)n2C,20µM,x,n,u
COc1ccc(NC(=O)c2ccc3c(c2)OCO3)cc1Cl,n,x,3.2µM,n
COc1ccccc1OCC(=O)Nc1cccc(-c2nc3ccccc3o2)c1,25µM,n,n,u
CCCOc1ccc(CSc2nnc(CCC)n2N)cc1,n,n,n,n
Nc1cc(-c2nn[nH]n2)ccc1F,n,n,n,n
Oc1[nH]c2ccccc2c1C=Nc1ccc2c(c1)OCCO2,n,3.2,4µM,n
CCn1c(SCc2nc(-c3ccccc3)no2)nc2ccccc21,n,x,n,31.6µM
O=C(Nc1cccc(C(F)(F)F)c1)C1CCCN(c2ncccn2)C1 (stereo unspecified),25µM,n,n,u
Cc1ccccc1OCC(=O)Nc1cccc(N(C)S(C)(=O)=O)c1,n,x,20µM,n
COC(=O)c1c(NC(=O)c2ccc(C)o2)sc2c1CCCCC2,n,x,n,x
Cc1ccc(-c2noc(-c3cccs3)n2)cc1,n,x,7.9µM,n
SMILES,HEK293 cAMP ctrl,PK Bst,Luciferase inh,TSHR agonist
Cc1cc(C)n(Cc2cccc(F)c2)c(=O)c1C#N,n,n,n,n
FC(F)(F)c1ccc(N2CCN(c3cc(-c4ccccc4)nc4ncnn34)CC2)nc1,16µM,n,n,u
O=C(O)CC(NC(=O)c1ccccc1NC(=O)c1ccccc1)C(=O)O (stereo unspecified),n,x,n,n
N#Cc1nc(-c2ccco2)oc1N1CCN(c2cccc(Cl)c2)CC1,20µM,n,n,u
C=CCn1c(SCC(=O)c2ccc(OC)cc2)nnc1-c1cc2cccc(OC)c2o1,u,n,n,u
O=C(NC12CC3CC(CC(C3)C1)C2)C1CCCN1C(=O)NC1CCCCC1 (stereo unspecified),u,n,n,u
c1ccc2c(c1)Cc1cc3cc4c(cc3nc1-2)OCO4,n,x,x,x
Cc1cccc(Nc2nc(-c3ccccn3)cs2)n1,n,n,n,n
CCOC(=O)c1cnn(CCOC(=O)Cc2cccs2)c1NC(=O)Cc1cccs1,n,n,n,n
CS(=O)(=O)N1CCC(c2noc(-c3ccc(C(F)(F)F)cc3)n2)CC1,n,n,n,n
COc1ccc(C(=O)N2CCN(c3c(C)cccc3C)CC2)cc1OC,n,x,n,n
COc1ccc(-c2cc(-c3ccc(OC)cc3)[nH]n2)cc1,n,2.1,16µM,n
CC(C)C(NC(=O)OCc1ccccc1)C(=O)OCC(=O)N1CCCCC1 (stereo unspecified),n,n,n,n
COC(=O)c1ccc(OC)c(CSc2nnc(COc3ccc(OC)cc3)o2)c1,12.6µM,n,n,u
COc1ccc(C(=O)Nc2ccc(N3CCOCC3)cc2)cc1OC,n,x,u,n
C[C@@H](C(=O)Nc1ccc2ccccc2c1)[C@H]1C[C@]1(C)[C@H](NC(=O)c1cnccn1)c1ccccc1,16µM,x,x,u
Clc1ccc(-c2nc(-c3ccccn3)no2)cc1Cl,n[11.4 µM],x,3.2µM,n[11.4 µM]
O=C(Nc1ccc2oc(-c3ccccc3)nc2c1)c1cccnc1,n,x,n,n
Cc1nc(-c2ccc3c(c2)OCO3)cs1,n,x,x,n
Cc1cccc(-c2nnc(-c3ccc(N)cc3)o2)c1,n,9,13µM,n
Brc1ccc(-c2nc(-c3ccccn3)no2)o1,n,x,3.2µM,n
